Source: PubChem BioAssay (Tox21)
Several values for one entry are separate records, joined by “and”; a condition that tells them apart may be missing. Identical values can stand only once. Records with an inconclusive call do not appear. A call without a number means that no potency is given here. More than one record can exist for a structure, and the calls need not agree. Activity calls are given as the source filed them. Unless noted, calls follow the shape of the full dose curve.

What was measured:
[1] = Nuclear factor erythroid 2-related factor 2/antioxidant responsive element (Nrf2/ARE) small molecule agonists: qHTS cell viability counter screen in human keratinocytes (AID 1919968; active = well fitted cell-killing curve with a large enough effect in the repeat runs; also: nearly all actives have a fitted effect of over 55% in size; also: potency is read from the fitted curve at half-maximal effect)
Outline: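 Seed 1,500 KeratinoSens cells per well, then incubate 5 h at 37 C/5% CO2. Add compounds in DMSO and incubate 23 h. Add CellTiter-Fluor, wait 1 h and read fluorescence.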

[2] = Nuclear factor erythroid 2-related factor 2/antioxidant responsive element (Nrf2/ARE) small molecule agonists: luciferase reporter gene qHTS assay in human keratinocytes (AID 1919969); also: nearly all actives have a fitted effect of over 35% in size; also: potency is read from the fitted curve at half-maximal effect
[3] = target: Gonadotropin-releasing hormone receptor (Homo sapiens) (UniProt P30968); test: Human gonadotropin-releasing hormone receptor (GnRHR) small molecule agonists, calcium flux assay in GnRHR-HEK293 cells (AID 1920063); also: nearly all actives have a fitted effect of over 35% in size
Outline: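 Cells: HEK293 stably expressing human GnRHR. Steps: overnight (18 h) culture, 1 h calcium dye loading at 37 C, compound addition, kinetic fluorescence read at 480/540 nm. Each compound tested at 15 concentrations in triplicate.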

[4] = G protein-coupled receptor (GPCR) small molecule agonists, calcium flux assay: HEK293 wild type cell line counter screen (AID 1920065)
Outline: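 Counter-screen of the Tox21 10K library for non-specific calcium release: dye-loaded cells received compounds in DMSO and were monitored by kinetic fluorescence (480/540 nm, 3 min). Fifteen concentrations, run in triplicate.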

[5] = p53 small molecule agonists, cell-based qHTS assay with human liver microsomes: qHTS cell viability counter screen (AID 1963579); also: nearly all actives have a fitted effect of over 45% in size; also: potency is read from the fitted curve at half-maximal effect
Outline: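 In this multiplexed counter screen, the reporter plates were subsequently treated with CellTiter-Glo so that cell viability, reflected by luminescence, could be recorded for p53RE-bla cells dosed 16 h with compounds under microsomal activation (HLM and NADPH).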

[6] = p53 small molecule agonists, cell-based qHTS assay with rat liver microsomes: qHTS cell viability counter screen (AID 1963580); also: nearly all actives have a fitted effect of over 45% in size; also: potency is read from the fitted curve at half-maximal effect
Outline: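 HCT-116 p53RE-bla, 4,000 cells/well, 5 h pre-incubation; cpd + rat liver microsomes 0.5 mg/mL + NADPH 0.5 mg/mL (final); 16 h, 37 C; CellTiter-Glo, 30 min RT; luminescence.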

[7] = p53 small molecule agonists, cell-based qHTS assay: qHTS cell viability counter screen (AID 1963581); also: nearly all actives have a fitted effect of over 45% in size; also: potency is read from the fitted curve at half-maximal effect
Outline: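 Cells: HCT-116 with p53 response element-driven beta-lactamase. Treatment: 16 h, 37 C, compounds in DMSO. Read: CellTiter-Glo luminescence after 30 min RT.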

[8] = target: 5-hydroxytryptamine receptor 2A (Homo sapiens) (UniProt P28223); test: 5-hydroxytryptamine receptor 2A (HTR2A) small molecule antagonists, cell-based qHTS assay (AID 1963586); also: nearly all actives have a fitted effect of over 45% in size
Outline: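 Antagonist-mode intracellular calcium assay: DOI (4 nM) added after 5 min compound pre-incubation at room temperature to dye-loaded HTR2A-CHO cells. Fluorescence followed for 3 min, sampled every second.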

[9] = target: 5-hydroxytryptamine receptor 2A (Homo sapiens) (UniProt P28223); test: 5-hydroxytryptamine receptor 2A (HTR2A) small molecule agonists, cell-based qHTS assay (AID 1963587); also: nearly all actives have a fitted effect of over 30% in size; also: potency is read from the fitted curve at half-maximal effect
Outline: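 Kinetic calcium-flux fluorescence (2 min, 1 sec intervals) after compound addition in agonist mode. HTR2A-CHO cells were cultured 18 h, then dye-loaded 1 h at 37 C.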

[10] = target: Muscarinic acetylcholine receptor M1 (Homo sapiens) (UniProt P11229); test: Cholinergic receptor muscarinic 1 (CHRM1) small molecule antagonists, cell-based qHTS assay (AID 1963588); also: nearly all actives have a fitted effect of over 40% in size; also: potency is read from the fitted curve at half-maximal effect
Outline: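 CHRM1-CHO calcium-flux assay, antagonist mode. Cells were seeded 18 h, dye-loaded 1 h at 37 C and given compound for 5 min at RT, then acetylcholine was added at 50nM. FDSS fluorescence was read 3 min; 15 concentrations, three runs.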

[11] = cAMP Responsive Elements (CRE) small molecule antagonists, cell-based qHTS assay (AID 1963591; active = well fitted inhibition curve with a large enough effect in the signal ratio in the repeat runs, not every such curve was filed as active; the % refers to the signal ratio)
Outline: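 Antagonist mode: test compounds are co-incubated with the adenylyl cyclase activator NKH477 (0.25 uM final) on CRE-bla HEK293T cells for 3 h at 37 °C, followed by LiveBLAzer substrate loading.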

[12] = target: Beta-2 adrenergic receptor (Homo sapiens) (UniProt P07550); test: Adrenergic beta2 receptor (ADRB2) small molecule antagonists, cell-based qHTS assay (AID 1963592); also: series mostly up to about 92 µM; nearly all actives have a fitted effect of over 50% in size
Outline: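 Cells (CHO, stable ADRB2 overexpression) incubated 18-20hr at 37C; compounds added from DMSO; agonist mix (1nM isoproterenol, 100uM IBMX, 25uM Ro-20-1724) added; 0.5hr RT; d2-cAMP and anti-cAMP-cryptate added; 1hr RT; 665/615 nm read.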

[13] = target: Beta-2 adrenergic receptor (Homo sapiens) (UniProt P07550); test: Adrenergic beta2 receptor (ADRB2) small molecule agonists, cell-based qHTS assay (AID 1963593);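 also: CHO cells stably overexpressing human ADRB2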
Outline: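 CHO cells stably over-expressing ADRB2 were plated overnight at 37C, then dosed with compounds plus a stimulation mix containing 100uM IBMX and 25uM Ro-20-1724 for 0.5hr at room temperature. cAMP was measured by HTRF competition, 1hr.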

[14] = target: D(2) dopamine receptor (Homo sapiens) (UniProt P14416); test: Dopamine D2 receptor (DRD2) small molecule agonists, cell-based qHTS assay (AID 1963594); also: nearly all actives have a fitted effect of over 35% in size
Outline: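 cAMP accumulation in DRD2-HEK293 cells measured by HTRF after 1 h detection; compounds added 10 min before NKH477 (200nM […]) forskolin-analogue stimulation, 30 min at room temperature, with Ro20-1724 present at 0.1 mM final.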

[15] = target: D(2) dopamine receptor (Homo sapiens) (UniProt P14416); test: Dopamine D2 receptor (DRD2) small molecule antagonists, cell-based qHTS assay (AID 1963595; active = well fitted inhibition curve with a large enough effect in the signal ratio in the repeat runs, with a control signal flat; the % refers to the signal ratio)
Outline: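 Antagonism was scored as restored cAMP in HEK293-DRD2 cells. These cells were stimulated with 200 nM NKH477 and 12 nM quinpirole for 30 min at room temperature, in the presence of 0.1 mM Ro20-1724.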

[16] = target: Muscarinic acetylcholine receptor M1 (Homo sapiens) (UniProt P11229); test: Cholinergic receptor muscarinic 1 (CHRM1) small molecule agonists, cell-based qHTS assay (AID 1963589); also: nearly all actives have a fitted effect of over 35% in size
Outline: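 Agonist-mode qHTS in CHO cells stably carrying human muscarinic M1. Intracellular calcium is tracked by fluorescence every second after compound transfer; each compound runs at 15 concentrations in three independent runs.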

[17] = cAMP Responsive Elements (CRE) small molecule agonists, cell-based qHTS assay (AID 1963590)
Outline: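 Agonist mode qHTS in CRE-bla HEK 293T cells: compounds dosed from DMSO for 3 h at 37 C/5% CO2, followed by LiveBLAzer B/G FRET substrate for 2 h at room temperature.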

[18] = p53 small molecule agonists, cell-based qHTS assay with human liver microsomes (AID 1963577);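 also: p53 response element beta-lactamase reporter cells with liver microsomes plus NADPH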
Outline: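 16 h, 37 C exposure of p53RE-bla cells to compounds with human liver microsomes and NADPH (0.5 mg/mL final each); detection via LiveBLAzer mixture, 2 h dark at room temperature.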

[19] = p53 small molecule agonists, cell-based qHTS assay (AID 1963582; active = well fitted activation curve with a large enough effect in the signal ratio in the repeat runs, not every such curve was filed as active; the % refers to the signal ratio)
Outline: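 Quantitative HTS in p53RE-bla cells: after a 5 h settling period, compounds delivered in DMSO were left on cells for 16 h at 37 C, and reporter induction was measured as fluorescence following 2 h substrate loading.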

[20] = p53 small molecule agonists, cell-based qHTS assay with rat liver microsomes (AID 1963578)
Outline: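 With rat liver microsomes and NADPH present (0.5 mg/mL final each), p53RE-bla cells are treated with compound for 16 h at 37 C. LiveBLAzer detection mixture is then applied for 2 h at room temperature in the dark.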

Sequence of D(2) dopamine receptor (Homo sapiens) (P14416 whole entry, looked up): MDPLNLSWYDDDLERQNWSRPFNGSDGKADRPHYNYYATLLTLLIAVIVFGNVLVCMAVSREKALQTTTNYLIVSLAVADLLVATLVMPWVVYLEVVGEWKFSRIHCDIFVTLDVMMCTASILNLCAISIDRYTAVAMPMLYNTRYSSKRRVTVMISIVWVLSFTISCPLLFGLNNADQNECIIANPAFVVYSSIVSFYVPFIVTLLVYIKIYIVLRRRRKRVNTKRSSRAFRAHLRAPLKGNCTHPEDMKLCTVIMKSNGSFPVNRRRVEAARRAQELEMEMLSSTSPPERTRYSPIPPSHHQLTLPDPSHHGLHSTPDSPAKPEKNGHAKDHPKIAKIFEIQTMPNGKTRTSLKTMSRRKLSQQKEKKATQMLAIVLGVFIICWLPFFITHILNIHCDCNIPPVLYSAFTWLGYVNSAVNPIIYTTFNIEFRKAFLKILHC
Sequence of Muscarinic acetylcholine receptor M1 (Homo sapiens) (P11229 whole entry, looked up): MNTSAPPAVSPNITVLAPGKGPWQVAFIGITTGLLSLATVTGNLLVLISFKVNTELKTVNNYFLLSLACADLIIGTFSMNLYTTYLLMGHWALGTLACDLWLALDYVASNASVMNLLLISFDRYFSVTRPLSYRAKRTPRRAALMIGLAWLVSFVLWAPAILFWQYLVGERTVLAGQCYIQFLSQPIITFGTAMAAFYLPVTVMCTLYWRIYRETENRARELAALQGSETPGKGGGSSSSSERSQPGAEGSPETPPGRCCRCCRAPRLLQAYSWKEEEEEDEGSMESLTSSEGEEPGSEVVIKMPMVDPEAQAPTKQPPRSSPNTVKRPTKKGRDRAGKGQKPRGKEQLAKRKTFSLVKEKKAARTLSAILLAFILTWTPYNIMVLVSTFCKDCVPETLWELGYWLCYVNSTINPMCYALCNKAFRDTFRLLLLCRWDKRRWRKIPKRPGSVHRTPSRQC
Sequence of Gonadotropin-releasing hormone receptor (Homo sapiens) (P30968 whole entry, looked up): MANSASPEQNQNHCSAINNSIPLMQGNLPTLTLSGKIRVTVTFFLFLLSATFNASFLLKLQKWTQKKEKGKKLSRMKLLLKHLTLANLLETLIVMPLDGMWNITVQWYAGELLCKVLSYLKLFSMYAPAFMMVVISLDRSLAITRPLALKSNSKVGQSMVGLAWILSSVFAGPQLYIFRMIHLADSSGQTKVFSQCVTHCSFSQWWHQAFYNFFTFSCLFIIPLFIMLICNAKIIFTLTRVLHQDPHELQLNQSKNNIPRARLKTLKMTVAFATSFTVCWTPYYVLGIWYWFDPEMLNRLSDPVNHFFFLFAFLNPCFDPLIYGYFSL
Sequence of 5-hydroxytryptamine receptor 2A (Homo sapiens) (P28223 whole entry, looked up): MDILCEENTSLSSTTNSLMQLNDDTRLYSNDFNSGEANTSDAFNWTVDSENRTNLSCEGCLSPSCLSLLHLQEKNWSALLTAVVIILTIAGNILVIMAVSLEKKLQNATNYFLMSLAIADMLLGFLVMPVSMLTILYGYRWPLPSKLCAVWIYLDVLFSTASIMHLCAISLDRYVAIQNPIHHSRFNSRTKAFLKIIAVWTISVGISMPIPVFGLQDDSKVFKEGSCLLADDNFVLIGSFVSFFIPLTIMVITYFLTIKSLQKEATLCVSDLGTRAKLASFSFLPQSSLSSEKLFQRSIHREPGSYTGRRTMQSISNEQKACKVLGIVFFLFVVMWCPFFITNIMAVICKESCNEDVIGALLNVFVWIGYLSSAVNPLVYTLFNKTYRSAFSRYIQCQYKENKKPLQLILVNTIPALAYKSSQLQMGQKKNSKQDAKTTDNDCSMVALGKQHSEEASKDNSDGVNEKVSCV
Sequence of Beta-2 adrenergic receptor (Homo sapiens) (P07550 whole entry, looked up): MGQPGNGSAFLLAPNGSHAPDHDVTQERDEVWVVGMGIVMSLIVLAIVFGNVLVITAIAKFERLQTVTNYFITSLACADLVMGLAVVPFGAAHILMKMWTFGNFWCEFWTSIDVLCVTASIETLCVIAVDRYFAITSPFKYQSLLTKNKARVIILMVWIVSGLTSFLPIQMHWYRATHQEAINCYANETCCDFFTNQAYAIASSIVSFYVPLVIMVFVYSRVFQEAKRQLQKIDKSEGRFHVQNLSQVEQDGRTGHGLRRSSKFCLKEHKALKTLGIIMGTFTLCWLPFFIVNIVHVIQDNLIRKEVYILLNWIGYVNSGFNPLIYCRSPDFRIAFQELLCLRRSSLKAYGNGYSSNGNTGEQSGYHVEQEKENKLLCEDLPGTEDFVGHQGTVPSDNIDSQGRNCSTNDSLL

CCOP(=O)(O)OCC (tested in a mixture with another compound)
Potency [1]: inactive and 24.1 µM (active)
Potency [2]: inactive
Potency [3]: inactive
Potency [4]: inactive
Potency [5]: inactive and 36.1 µM (active)
Potency [6]: inactive and 36.1 µM (active)
Potency [7]: inactive and 28.6 µM (active)
Potency [8]: inactive
Potency [9]: inactive and 19.3 µM (active)
Potency [10]: inactive and 1.48 µM (active)
Potency [11]: inactive
Potency [12]: inactive
Potency [13]: inactive
Potency [14]: inactive
Potency [15]: inactive

CC(=O)C=C(C)C
Potency [1]: inactive
Potency [2]: inactive
Potency [3]: inactive
Potency [4]: inactive
Potency [5]: inactive
Potency [6]: inactive
Potency [7]: inactive
Potency [9]: inactive
Potency [16]: inactive
Potency [17]: inactive
Potency [11]: inactive
Potency [12]: inactive
Potency [13]: inactive
Potency [14]: inactive
Potency [15]: inactive

CNC(=O)Oc1ccccc1OC(C)C
Potency [1]: inactive
Potency [2]: inactive
Potency [3]: inactive
Potency [18]: inactive
Potency [5]: inactive
Potency [6]: inactive
Potency [7]: inactive
Potency [19]: inactive
Potency [9]: inactive
Potency [16]: inactive
Potency [17]: inactive
Potency [11]: inactive
Potency [12]: inactive
Potency [13]: inactive
Potency [14]: inactive
Potency [15]: inactive

CC(C)C#N
Potency [1]: inactive
Potency [2]: inactive
Potency [3]: inactive
Potency [4]: inactive
Potency [5]: inactive
Potency [6]: inactive
Potency [7]: inactive
Potency [8]: inactive
Potency [9]: inactive
Potency [10]: inactive
Potency [16]: inactive
Potency [17]: inactive
Potency [11]: inactive
Potency [12]: inactive
Potency [13]: inactive
Potency [14]: inactive
Potency [15]: inactive

CNC(=O)O/N=C/C(C)(C)SC
Potency [1]: inactive
Potency [2]: inactive
Potency [3]: inactive
Potency [4]: inactive
Potency [5]: inactive
Potency [6]: inactive
Potency [7]: inactive
Potency [19]: inactive
Potency [8]: inactive
Potency [9]: inactive
Potency [10]: inactive
Potency [16]: inactive
Potency [17]: inactive
Potency [11]: inactive
Potency [12]: inactive
Potency [14]: inactive

CC(C)N(C(=O)CCl)c1ccccc1
Potency [1]: 54.5 µM (active)
Potency [2]: 4.86 µM (active) and 10.9 µM (active)
Potency [3]: inactive
Potency [4]: inactive
Potency [5]: inactive
Potency [6]: inactive
Potency [7]: inactive
Potency [8]: inactive
Potency [9]: inactive
Potency [10]: inactive
Potency [16]: inactive
Potency [12]: inactive
Potency [13]: inactive
Potency [14]: inactive
Potency [15]: inactive

CCCCc1c(C)nc(NCC)[nH]c1=O
Potency [1]: inactive
Potency [2]: inactive
Potency [4]: inactive
Potency [18]: inactive
Potency [20]: inactive
Potency [5]: inactive
Potency [6]: inactive
Potency [7]: inactive
Potency [19]: inactive
Potency [8]: inactive
Potency [9]: inactive
Potency [10]: inactive
Potency [16]: inactive
Potency [17]: inactive
Potency [11]: inactive
Potency [12]: inactive
Potency [13]: inactive
Potency [15]: inactive

BrCCBr
Potency [1]: inactive
Potency [2]: inactive
Potency [3]: inactive
Potency [4]: inactive
Potency [18]: inactive
Potency [20]: inactive
Potency [5]: inactive
Potency [6]: inactive
Potency [19]: inactive
Potency [8]: inactive
Potency [10]: inactive
Potency [17]: inactive
Potency [11]: inactive
Potency [13]: inactive
Potency [15]: inactive

COc1cc2c(cc1OC)[C@@]13CCN4CC5=CCO[C@H]6CC(=O)N2[C@H]1[C@H]6[C@H]5C[C@H]43
Potency [1]: inactive
Potency [2]: inactive
Potency [3]: inactive
Potency [4]: inactive
Potency [18]: inactive
Potency [20]: inactive
Potency [5]: inactive
Potency [7]: inactive
Potency [19]: inactive
Potency [8]: inactive
Potency [9]: inactive
Potency [10]: inactive
Potency [16]: inactive
Potency [17]: inactive
Potency [11]: inactive
Potency [12]: inactive
Potency [14]: inactive
Potency [15]: inactive

CCOC(=O)CC(SP(=O)(OC)OC)C(=O)OCC (configuration not stated)
Potency [1]: inactive
Potency [2]: inactive and 61.1 µM (active)
Potency [3]: inactive
Potency [4]: inactive
Potency [5]: inactive
Potency [6]: inactive
Potency [19]: inactive
Potency [8]: inactive
Potency [9]: inactive
Potency [10]: inactive
Potency [16]: inactive
Potency [17]: inactive
Potency [11]: inactive
Potency [12]: inactive
Potency [14]: inactive
Potency [15]: inactive

CCOP(=S)(OCC)Oc1cnc2ccccc2n1
Potency [1]: inactive
Potency [2]: inactive
Potency [3]: inactive
Potency [4]: inactive
Potency [5]: inactive
Potency [6]: inactive
Potency [7]: inactive
Potency [19]: inactive
Potency [8]: inactive
Potency [9]: inactive
Potency [10]: inactive
Potency [17]: inactive
Potency [11]: inactive
Potency [12]: inactive
Potency [13]: inactive
Potency [15]: inactive

CCN(CC)C(=O)SCc1ccc(Cl)cc1
Potency [1]: inactive
Potency [2]: inactive
Potency [3]: inactive
Potency [5]: inactive
Potency [6]: inactive
Potency [7]: inactive
Potency [19]: inactive
Potency [9]: inactive
Potency [16]: inactive
Potency [17]: inactive
Potency [11]: inactive
Potency [12]: inactive
Potency [14]: inactive
Potency [15]: inactive

BrCc1ccc(Br)cc1
Potency [1]: inactive
Potency [2]: inactive
Potency [3]: inactive
Potency [4]: inactive
Potency [18]: inactive
Potency [20]: inactive
Potency [5]: inactive
Potency [6]: inactive
Potency [19]: inactive
Potency [8]: inactive
Potency [9]: inactive
Potency [10]: inactive
Potency [16]: inactive
Potency [17]: inactive
Potency [11]: inactive
Potency [12]: inactive
Potency [13]: inactive
Potency [14]: inactive
Potency [15]: inactive

CS(=O)(=O)Cl
Potency [1]: inactive
Potency [2]: inactive
Potency [3]: inactive
Potency [4]: inactive
Potency [18]: inactive
Potency [20]: inactive
Potency [6]: inactive
Potency [7]: inactive
Potency [8]: inactive
Potency [9]: inactive
Potency [10]: inactive
Potency [11]: inactive
Potency [12]: inactive
Potency [14]: inactive

O=P(O)(O)CCCl
Potency [1]: inactive
Potency [2]: inactive
Potency [3]: inactive
Potency [4]: inactive
Potency [20]: inactive
Potency [6]: inactive
Potency [7]: inactive
Potency [19]: inactive
Potency [8]: inactive
Potency [9]: inactive
Potency [10]: inactive
Potency [16]: inactive
Potency [17]: inactive
Potency [11]: inactive
Potency [12]: inactive
Potency [13]: inactive
Potency [14]: inactive
Potency [15]: inactive
